Among all 59,000 compounds or so, about 6,200 (11%) were called active. Inconclusive results (about 9%) are left out. Cut-off read from the data, not from the text of the source: active = max dye-equivalent concentration above about 10 nM; inconclusive = mostly about 1.1 nM to 9.6 nM; inactive = weaker than that. The entries come from a sample that favours actives as a whole.
Assay: qHTS Assay for Spectroscopic Profiling in 4-MU Spectral Region
Conditions: compound autofluorescence, 340/450 nm, 4-MU equivalents; active compounds read high
Method in brief: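 Intrinsic fluorescence at 340/450 nm (ex/em) was read after 15 min at room temperature in pH 8.0, 100 mM Tris. Each compound concentration expressed as 4-MU-equivalent concentration from a six-point 4-MU standard series on each plate.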

Max dye-equivalent concentration, inactive:
Cc1cc(NC(=O)CCC(=O)N(c2cccc(F)c2)C(C(=O)NC2CCCC2)c2ccncc2)no1 (stereo not given)
CCOc1ccc(Nc2oc(Cc3ccccc3)nc2C#N)cc1
COc1ccc(-c2noc(CN(C)S(=O)(=O)c3ccc(C)cc3)n2)cc1
Cc1ccccc1NC(=O)c1ccccc1
CC1(C)C(=O)C2(CCCCC2)C(=O)OC1c1cccs1 (stereo not given)
Cc1ccc(C(=O)O)cc1S(=O)(=O)NCC1CCCO1 (stereo not given)
CCC(=O)Nc1ccc(C(=O)CSc2nnc(CNc3ccc(Cl)cc3)o2)cc1OC
Cc1cc2ccccc2n2c(SCC(=O)N3CCN(C(=O)c4ccco4)CC3)nnc12
COc1ccc(-c2nc(-c3ccccc3)no2)c(OC)c1
COc1ccc(S(=O)(=O)N2CCCCC2)cc1Br
CN(C(=O)COc1nnc(-c2cccs2)c(-c2cccs2)n1)c1ccccc1
O=C(NCCN=C1NS(=O)(=O)c2ccccc21)c1ccc(S(=O)(=O)N2CCOCC2)cc1
Cn1c(SCC(=O)Nc2cccc(NC(=O)c3cccs3)c2)nnc1-c1ccncc1
O=C(c1c(Cl)nc2sccn12)N1CCCc2ccccc21
O=C(O)c1nn(-c2ccc(Cl)cc2)c2c1C(=O)c1ccccc1C2=O
O=C(OCC(=O)N1CCN(C(=O)c2ccco2)CC1)c1ccccc1Cc1ccccc1
O=C(NCc1ccco1)c1nc2ncccn2n1
CCc1nnc(NC(=O)c2ccc(S(=O)(=O)NC3CCCCC3)cc2)s1
Cn1nc(-c2ccc(N3CCOCC3)c(NC(=O)c3ccccc3)c2)c2ccccc2c1=O
Cc1ccc(CC2CC(=O)N(c3ccc4c(c3)OCCO4)C2=O)cc1 (stereo not given)
C=C(Br)Cn1c(CCCC)nc2ccccc21
Cc1ccc(-c2noc(CN3CCN(Cc4ccccc4)CC3)n2)cc1
CCCCOc1ccc(-c2ncc(C(=O)OCC)c(N)n2)cc1
COc1ccc(-c2cn3ccsc3n2)cc1
CC1CCCCC1NC(=O)CSc1nnc(N)s1 (stereo not given)
CC(C)COC(=O)c1ccc(NC(=O)C2C3C=CC(C3)C2C(=O)O)cc1 (stereo not given)
CC(C)(C)NC(=O)NC(=O)COC(=O)Cn1c(C(F)(F)F)nc2ccccc21
COc1ccccc1CCn1c(=O)c(-c2cn(C)c3ccccc23)nc2cncnc21
CS(=O)(=O)N1CCC2(CC1)CN(Cc1cc(C(F)(F)F)cc(C(F)(F)F)c1)C2
CCCC(=O)Nc1cc(OCC)c(NC(=O)NC2CCCCC2)cc1OCC
CCCCOC(=O)NCN1C(=O)C2C3C=CC(C3)C2C1=O (stereo not given)
CN1CCCC(OC(=O)COc2ccc(Br)cc2)C1 (stereo not given)
CCOC(=O)C1CCCN(C(=O)c2cncc(Br)c2)C1 (stereo not given)
O=c1c(-c2ccc3c(c2)OCCO3)c(C(F)(F)F)oc2cc(O)cc(O)c12
Cc1ccc(C)c(S(=O)(=O)N2CC(=O)Nc3ccccc32)c1
CCOC(=O)c1[nH]cnc1C(=O)NC1CCCCC1
Cc1nc(C)c(C(=O)Nc2ccc(C)c(F)c2)o1
O=C(CC1OC(=O)c2ccccc21)NC1CCCCC1 (stereo not given)
O=CN1CCN(C2CC(=O)N(c3ccc4c(c3)OCO4)C2=O)CC1 (stereo not given)
COc1cccc(C(=O)Nc2c3c(nn2-c2cccc(C)c2C)CS(=O)(=O)C3)c1OC
Cn1c(NC(=O)c2ccco2)c(-c2ccccc2Cl)c(=O)c2ccccc21
Cc1cc(Cl)c(S(=O)(=O)NCC2CCCO2)cc1OCC(N)=O (stereo not given)
COCc1nc2ccccc2n1Cc1ccccc1Br
CS(=O)(=O)N(CC(=O)N1CCN(c2cccc(Cl)c2)CC1)c1ccccc1

Max dye-equivalent concentration, active:
O=C(Nc1ccc(-c2nnc(-c3ccccc3)o2)cc1)c1ccc(Br)o1 37 nM
C#CCN1C(=O)C(O)(CC(=O)c2cc(OC)ccc2OC)c2ccccc21 (stereo not given) 13 nM
CCOC(=O)N1CC=C2C(C#N)=C(N)C(C#N)(C#N)[C@H](c3cccs3)[C@H]2C1 27 nM
O=C(NCc1ccccn1)c1cc2ccccc2oc1=O 22 nM
O=C1CC(c2cccc(Br)c2)C2=C(CCCC2=O)N1 (stereo not given) 43 nM
COc1ccc2oc(=O)c(C(=O)N3CCN(c4ccccc4F)CC3)cc2c1 39 nM
CCOC(=O)N1CCC(NC(=O)CCc2cn(C)c3ccccc23)CC1 380 nM
CC(C)OCCCNc1ncnc2c1[nH]c1ccc(F)cc12 12 nM
O=C(Nc1nncs1)c1ccccc1NS(=O)(=O)c1cccs1 530 nM
COc1ccc(CCn2c(=N)c(C(=O)NCc3ccco3)cc3c(=O)n4cccc(C)c4nc32)cc1 11 nM
COc1cc(-c2nn3c(-c4cccc(C)c4)nnc3s2)cc(OC)c1OC 1900 nM

— PubChem BioAssay AID589 (National Center for Advancing Translational Sciences (NCATS), 2007)
